Shown is part of a subset that was picked to be rich in hits.
Pf Dd2 growth = blocks in vitro growth of P. falciparum Dd2; P. falciparum Dd2 growth, SYBR Green, 72 h; Potency, µM (highest dose often 28.9 µM), most hits filed as inhibitors; 120,000 tested, 4.3% active; active = well fitted inhibition curve with a large enough effect; also: nearly all actives have a fitted effect of over 65% in size
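Readout: SYBR Green fluorescence, 485 nm excitation, 535 nm emission, after ~16 h lysis at 37C. Before that, Dd2-infected red cells (2.5% hematocrit) grew 72 h with compound, 29 uM top final concentration.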
Numbers stand for hits; ! = not confirmed by another sample; [ ] = remark or other dose.

Results for CCN(Cc1cnn(C)c1)C(=O)C1CCC(=O)N(Cc2cccc(OC)c2)C1 (stereo not given) ?
Pf Dd2 growth: inactive

What do the screens show for `CCc1ccc(OCCCn2c(-c3ccc(Cl)cc3)nc3ccccc3c2=O)cc1`?
Pf Dd2 growth: inactive

What do the screens show for `O=C(C1COc2ccccc2O1)N(Cc1cccnc1)c1nc2c(Cl)cccc2s1` (stereo not given)?
Pf Dd2 growth: inactive

How did COc1ccc(CC(=O)NC(C)C(=O)N2CCN(c3ccccn3)CC2)cc1 (stereo not given) do in these assays?
Pf Dd2 growth: inactive

How did COc1ccc2c(c1)c(=O)c(C(=O)c1ccc(Cl)cc1)cn2CC(=O)Nc1ccc2c(c1)OCO2 do in these assays?
Pf Dd2 growth: inactive

How did O=C(Nc1ccc(C2(C(=O)NCc3ccc(F)cc3)CCCCC2)cc1)C1CC1 do in these assays?
Pf Dd2 growth: inactive

What do the screens show for `Cc1noc(C)c1-c1cc(-c2ccncc2)cn2cncc12`?
Pf Dd2 growth: inactive

What do the screens show for `COCc1nc(-c2ccc(OC3CCN(S(=O)(=O)c4c(C)noc4C)C3)cc2)no1` (stereo not given)?
Pf Dd2 growth: inactive[5.79 µM]

What do the screens show for `NCCCC(=O)N1CCC2(CC1)CN(C(=O)Cc1ccccc1)CCO2`?
Pf Dd2 growth: inactive

How did CC1(c2noc(C3CC3)n2)CCN(C(=O)CCc2cc(Cl)no2)CC1 do in these assays?
Pf Dd2 growth: inactive

How did Cc1ccc(C)c(Cn2c(C(C)NC(=O)c3ccccc3)nc3ccccc32)c1 (stereo not given) do in these assays?
Pf Dd2 growth: inactive

What do the screens show for `O=c1c2oc3ccccc3c2n(Cc2cccc(Cl)c2)c(=O)n1Cc1ccc2c(c1)OCO2`?
Pf Dd2 growth: 10µM

What do the screens show for `CCOC(=O)c1c(C)oc2nc(C)nc(N3CCN(c4ccc(C)cc4C)CC3)c12`?
Pf Dd2 growth: inactive

How did O=C(c1ccc(Oc2ccccc2)cc1)N1CCNc2cnc(Nc3cccnc3)nc2C1 do in these assays?
Pf Dd2 growth: 13µM

What do the screens show for `Cc1ccnn1CCC(=O)Nc1nn(C)c2cccc(N3CCOCC3)c12`?
Pf Dd2 growth: inactive

Results for CC(C)c1nc2c(c(-c3ccc(O)cc3)n1)CN(Cc1cccc(C(F)(F)F)c1)CC2 ?
Pf Dd2 growth: 2.5µM

How did O=C1NC2(CCN(CC3CCCC3)CC2)COc2ccccc21 do in these assays?
Pf Dd2 growth: inactive

How did CN1C(=O)CC(C(=O)O)C12CCN(Cc1cnn(C)c1)CC2 (stereo not given) do in these assays?
Pf Dd2 growth: inactive

What do the screens show for `CC1=C[C@@H](CC#N)[C@H](C(C)C)C[C@H]1CC(=O)N1CCN(c2cnccn2)CC1`?
Pf Dd2 growth: 7.1µM

What do the screens show for `CN1c2cc(C(=O)Nc3cccc(OC(F)(F)F)c3)ccc2C(=O)N2CCCCC21` (stereo not given)?
Pf Dd2 growth: inactive

Results for Cc1ccc(NC(=O)/C=C/c2ccccc2Cl)cc1Cl ?
Pf Dd2 growth: 2.8µM

Results for O=C(c1ccn[nH]1)N1CCCCC1c1noc(COc2ccc(F)cc2)n1 (stereo not given) ?
Pf Dd2 growth: inactive

Results for COc1ccc(NC(=O)c2c(NC(=O)COc3ccccc3)sc3c2CCC(C)C3)cc1 (stereo not given) ?
Pf Dd2 growth: inactive

How did Cc1nnnn1-c1cccc(C(=O)N2CCCC3(CC2)CNC(=O)O3)c1 (stereo not given) do in these assays?
Pf Dd2 growth: inactive

How did CN(C)C(=O)NC[C@@H]1CC[C@H]2C[C@@H]1C2(C)C do in these assays?
Pf Dd2 growth: inactive

What do the screens show for `CCCNC(=O)[C@H]1CCC[C@H]1NC(=O)c1ccc(OC)cc1`?
Pf Dd2 growth: inactive

How did CCc1nc(-c2nnn3c2COC(c2ccc(OC)cc2)C3)no1 (stereo not given) do in these assays?
Pf Dd2 growth: inactive

How did Cc1ccc(NC(=O)Cn2cc(C(=O)c3ccco3)c3ccccc32)cc1C do in these assays?
Pf Dd2 growth: 8.9µM

What do the screens show for `N#Cc1ccc(S(=O)(=O)N2CCC3(CC2)CC2C(=O)NCCN2C3)cc1` (stereo not given)?
Pf Dd2 growth: inactive

Results for COc1ccc(Nc2nc3ccc(Cl)cc3nc2-n2nc(C)cc2C)cc1 ?
Pf Dd2 growth: inactive

What do the screens show for `Cc1ccc(CN2C(=O)c3ccccc3Sc3ccc(C(=O)N4CCC5(CC4)OCCO5)cc32)cc1`?
Pf Dd2 growth: 8.9µM

What do the screens show for `CCn1cc(S(=O)(=O)c2ccccc2)c(=O)c2cc(F)c(F)cc21`?
Pf Dd2 growth: inactive

What do the screens show for `CC1(C)[C@H]2CC[C@@H](CNC(=O)c3cncc(Br)c3)[C@@H]1C2`?
Pf Dd2 growth: inactive

Results for CCc1nc2c(c(-c3ccc(O)cc3)n1)CCN(C(=O)Nc1ccc(Cl)cc1)CC2 ?
Pf Dd2 growth: inactive

What do the screens show for `COc1ccccc1CN1CCC2(CC1)OC(=O)N(Cc1ccc(NC(C)=O)cc1)C2(C)c1ccccc1` (stereo not given)?
Pf Dd2 growth: 13µM

What do the screens show for `COC(=O)c1sc2c(c1C)c(=O)n(-c1ccccc1)c(=O)n2CC(=O)Nc1cccc(C)c1`?
Pf Dd2 growth: 11µM

Results for O=C(CN1CC2CC(C1)[C@H]1CCCC(=O)N1C2)NCCCN1CCN(c2ccccc2)CC1 (stereo not given in full) ?
Pf Dd2 growth: inactive

How did CCc1ccc(-n2c(N3CCN(c4ccc(F)cc4)CC3)nc3ccccc3c2=O)cc1 do in these assays?
Pf Dd2 growth: 5.6µM

What do the screens show for `Cc1cccc(C)c1NC(=O)Cn1nc2n(c1=O)CCCCC2`?
Pf Dd2 growth: inactive

Results for CCCN1CCCC2(CCN(C(=O)c3cc(CC)[nH]c(=O)c3)C2)C1=O (stereo not given) ?
Pf Dd2 growth: inactive

What do the screens show for `Cc1nnc(NC(=O)CSc2nnc3c(n2)[nH]c2ccccc23)s1`?
Pf Dd2 growth: inactive

What do the screens show for `CC1=C[C@@H](CNS(=O)(=O)c2cccc(C#N)c2)[C@H](C(C)C)C[C@H]1CC(=O)Nc1ccccn1`?
Pf Dd2 growth: inactive

Results for O=C(c1ccccc1)N1CCC(Oc2nccnc2N2CCOCC2)C1 (stereo not given) ?
Pf Dd2 growth: inactive

How did Cc1cc(C)cc(NC(=O)CN2C(=O)CSc3ccc(S(=O)(=O)N4CCCC4)cc32)c1 do in these assays?
Pf Dd2 growth: inactive

Results for C=CCOC(=O)C1=C(C)N=C2SC=C(CC(=O)N3CCCC3)N2C1c1ccccc1Cl (stereo not given) ?
Pf Dd2 growth: inactive

How did O=C1N(CCc2ccccc2)c2ccccc2C12CCN([S+](=O)([O-])c1cccs1)C2 (stereo not given) do in these assays?
Pf Dd2 growth: 7.9µM!

How did O=C(Nc1ccccc1)N1CCc2c(c3ccccc3n2CC2CC2)C1 do in these assays?
Pf Dd2 growth: inactive

How did C=CCN(C)C(=O)[C@H]1CN2CCC1C[C@@H]2Cn1cc(COC)nn1 (stereo not given in full) do in these assays?
Pf Dd2 growth: inactive

What do the screens show for `COc1cc(-c2ncccc2C(=O)N2CCCC2)cc(OC)c1OC`?
Pf Dd2 growth: inactive

How did CC(=O)N1CCN(C(=O)C2CCNCC2)C[C@@H]1C(=O)N[C@@H](CC1CCCCC1)C(N)=O do in these assays?
Pf Dd2 growth: inactive

Results for c1coc(-c2nnc([C@H]3CCN(Cc4c[nH]c5ccccc45)C3)o2)c1 ?
Pf Dd2 growth: inactive

How did N#Cc1cccc(C(=O)N2C[C@@H](Oc3ccccc3)C[C@H]2C(=O)N2CCOCC2)c1 do in these assays?
Pf Dd2 growth: inactive

Results for Cc1cccc(S(=O)(=O)c2cn(C)c3cc(N4CCN(c5ccccc5)CC4)c(F)cc3c2=O)c1 ?
Pf Dd2 growth: inactive

What do the screens show for `CN1c2cc(C(=O)N3CCN(C4CCCCC4)CC3)ccc2C(=O)N2CCCCC21` (stereo not given)?
Pf Dd2 growth: inactive

Results for CN1CC2(CCN(Cc3ccccc3)CC2)CC1C(=O)N1CCOCC1 (stereo not given) ?
Pf Dd2 growth: inactive

What do the screens show for `CCc1ccc(-n2nc(C)c3c(C)cc(=O)n(CC(=O)N(CC)Cc4ccccc4)c32)cc1`?
Pf Dd2 growth: 8.91µM

Results for Cc1ccc(C(=O)NCC2Cn3cccc3C(=O)N2C)cn1 (stereo not given) ?
Pf Dd2 growth: inactive
